From PubChem
Rows were chosen to be rich in hits. Some 19% of all compounds tested hit in one or more screens of this group.
IL1B secr inh = inhibitors of inflammasome signaling (IL-1 beta secretion) | THP-1 LPS/ATP IL-1B secretion, AlphaLISA, 16 h; hits give low values | activity change, % at 57.5 µM | hit rate 4.7% among 360,000; in the data active = activity change below about -50%; inconclusive = mostly about -30% to -49%
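THP-1 cells pretreated 1 hr with compounds (up to 57.5 uM final), then stimulated with LPS (250 ng/mL final) plus ATP (1.25 mM final); secreted IL-1B measured by AlphaLISA after 16 hr, decreased signal indicating inhibition.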
HT1080-NT tox = kills 2HG-producing HT-1080-NT fibrosarcoma cells | hit rate 1.6% among 360,000 | AID 686970 | Potency, µM (highest dose often 46.1 µM), for inactives: at the highest dose activity, negative = less viability, most hits filed as cytotoxic | HT-1080-NT fibrosarcoma viability, CellTiter-Glo ATP luminescence, 48 h;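 note: NT is the 2HG producing partner of a matched IDH1 knockdown line; potency is the fitted concentration of half-maximal effect; 0% = DMSO-treated cells and -100% = media-only wells without cells; nearly all actives have a fitted effect of over 55% in size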
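HT-1080-NT fibrosarcoma cells (2HG-overproducing), 750 cells/well in RPMI with 5% FBS, dosed after 2 h and incubated 48 h at 37C. CellTiter-Glo luminescence normalized to DMSO and no-cell wells; concentration-response curves fitted and classed.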
TDP1 cell noCPT = qHTS for Inhibitors of human tyrosyl-DNA phosphodiesterase 1 (TDP1): qHTS in cells in absence of CPT. DT40 Tdp1-/- hTDP1 cells, no CPT, ATP luminescence, 48 h. Potency, µM (series often up to 46.2 µM), for the others: top-dose activity change, negative = growth inhibition, usual class: inhibitors. hit rate 15% among 420,000; note: potency is the fitted concentration of half-maximal effect; nearly all actives have a fitted effect of over 55% in size
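Growth of hTDP1-complemented DT40 Tdp1-knockout cells is measured by ATP luminescence after at least 48 hr compound exposure at 37 °C, with DMSO substituting for the 20 nM CPT used in the parallel screen.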
TDP1 cell CPT = DT40-hTDP1 cell growth loss with CPT. chicken DT40 Tdp1-/-;hTDP1 cells + 20 nM CPT, ATP luminescence, 48 h. Potency, µM (highest dose often 46.2 µM), without a hit: at the highest dose activity change, negative = growth inhibition, actives largely listed as inhibitors. hit rate 12% among 420,000. AID 686979; note: potency is the fitted concentration of half-maximal effect; nearly all actives have a fitted effect of over 55% in size
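Chicken DT40 Tdp1-/- cells stably complemented with human TDP1 were seeded at 400 cells/well in medium containing 20 nM camptothecin, exposed to pin-transferred compounds, and grown at 37 °C for at least 48 hr. Viability was read as ATP luminescence.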
HT1080 IDH1KD tx = HT-1080 IDH1 knockdown cell toxicity (counter line); HT-1080 IDH1 knockdown viability, ATP luminescence, 48 h; Potency, µM (titrated, usually from 46.1 µM), inactives show at the highest dose activity, negative = toxicity, actives largely listed as cytotoxic; hit rate 2% among 360,000; AID 686971;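 note: potency is the fitted concentration of half-maximal effect; 0% = DMSO wells and -100% = cell-free medium wells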
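Assay cells: HT-1080 with IDH1 knockdown, 750 per well, RPMI/5% FBS. Exposure: 48 h at 37 °C following 2 h pre-incubation. Read: CellTiter-Glo luminescence; fitted concentration-response, curve class assigned.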
* = called active by the depositor; ? = inconclusive; nt = not tested or not shown; [ ] = another dose, or the depositor's remark. Unless noted, calls come from the whole dose curve; as a rule, active = well fitted curve in the direction sought with a large enough effect; inconclusive = small, poorly fitted or top-dose-only effect, or another doubt; inactive = no such curve, though single readings can be large; an effect the other way counts as inactive or inconclusive. Unless noted, % is set by controls: 0 for no effect and ±100 for the full control effect.

SMILES	IL1B secr inh	HT1080-NT tox	TDP1 cell noCPT	TDP1 cell CPT	HT1080 IDH1KD tx
C=CCNc1ncnc2c1ncn2[C@H]1CN(Cc2ccco2)C[C@@H](CO)O1	0	?	-3%	-12%	9%
C=CCNC(=S)/N=c1/ccccn1CCC	33	-1%	23µM*	?	-1%
O=[N+]([O-])c1ccc(O)c(/C=N/NC2=NS(=O)(=O)c3ccccc32)c1	-11	-7%	0.52µM*	4.1µM*	18%
Cc1cccnc1NC(=S)Nc1ccc(Cl)c(Cl)c1	0	-6%	?	-11%	-4%
Cc1ccc(C(=O)NC(=S)NCC2CCCO2)cc1Br (stereo not drawn)	10	-1%	29µM*	?	-3%
Clc1ccc(N2CCN(c3cnc4ccccc4n3)CC2)cc1	-9	5%	?	23µM*	1%
CN(CC(=O)Nc1ccc(C#N)cc1)Cc1ccc(Cl)cc1	-10	?	?	?	?
COc1ccc(C(C(=O)NC(C)(C)C)n2c(-c3ccc(=O)[nH]c3)nc3ccccc32)cc1 (stereo not drawn)	-6	13µM*	8.2µM*	9.2µM*	8.2µM*
CCc1ccc2[nH]c(=O)c(CN(Cc3cccs3)Cc3nnnn3Cc3ccccc3)cc2c1	nt	nt	13µM*	?	nt
COc1cc(CNCCN2CCOCC2)ccc1OCc1ccccc1Cl	-16	-19%	18µM*	?	-16%
Cc1ccc(C(C(=O)NC2CCCCC2)N(C(=O)Cc2c[nH]c3ccccc23)c2ccccc2)o1 (stereo not drawn)	?	?	?	?	-25%
O=C(NCc1ccc(Cl)cc1)C1CCCN(c2ncnc3onc(-c4ccc(F)cc4)c23)C1 (stereo not drawn)	nt	nt	23µM*	21µM*	nt
Cc1cccc(/C(N)=N/OC(=O)c2cccs2)c1	22	8%	-23%	-29%	2%
CC(=O)c1cccc(Nc2nc(-c3cccc(C)c3)nc3ccccc23)c1	nt	nt	5.8µM*	21µM*	nt
CCc1ccc(OCC(=O)Nc2ccc(-c3cc4ccccc4oc3=O)c(OC)c2)cc1	7	?	7.3µM*	6.5µM*	?
Cc1ccnc(SCc2cc(=O)c(OC(=O)c3ccc(S(=O)(=O)N(C)C)cc3)co2)n1	2	11%	6%	13%	0%
CC(C)c1onc(C(=O)N(C)C2CCCCC2)c1[N+](=O)[O-]	-13	-5%	-30%	?	-8%
COC(=O)c1sc(=S)sc1C(=O)OC	-12	?	?	29µM*	32µM*
O=C(NCCO)c1ccc2nc(-c3ccco3)c(-c3ccco3)nc2c1	-6	-19%	21µM*	?	-16%
Cc1cnc(-n2ncc(C(=O)NCC(C)(C)N3CCOCC3)c2C)nc1-c1cccs1	nt	nt	-7%	1%[9.04 µM]	nt
Cc1cc(C)nc(SCCCNCc2ccc(Br)cc2)n1	-4	?	21µM*	?	-28%
Fc1ccc(C(c2nnnn2C2CCCC2)N2CCc3ccccc32)cc1 (stereo not drawn)	-6	-1%	23µM*	?	-5%
Cn1cc(C(=O)N2CCCC(Nc3ccc(F)cc3)C2)c2ccccc21 (stereo not drawn)	16	-1%	?	?	-3%
Cc1cc(C(=O)OC(C)C(=O)Nc2nc(-c3ccccc3)cs2)c(C)o1 (stereo not drawn)	10	?	-15%	-3%	-2%
CSc1nc2nc(C)c(CCC(=O)OCC(=O)Nc3ccc(F)cc3)c(C)n2n1	3	5%	9%	-3%	6%
CC1CCCN(C(=O)C2CCN(c3nc(-c4ccccc4)nc4c3CCC4)CC2)C1 (stereo not drawn)	-20	6%	23µM*	?	17%
COc1ccc(C(c2nnnn2C2CCCC2)N2CCc3ccccc3C2)cc1OC (stereo not drawn)	?	6%	?	?	-6%[9.24 µM]
CC(OC(=O)c1ccc([N+](=O)[O-])o1)C(=O)Nc1nc(-c2ccc(F)c(F)c2)cs1 (stereo not drawn)	?	0%	21µM*	21µM*	-5%
